Measured values from PubChem BioAssay (NCATS).
Inconclusive results are not listed. Entries that show only a call come without a potency. Active and inactive are the calls of the source. Calls come from the whole dose curve; as a rule, active = well fitted cell-killing curve with a large enough effect; inconclusive = small, poorly fitted or top-dose-only effect, or effect the other way; inactive = flat fitted curve, though single readings scatter.

Experiment: qHTS of pediatric cancer cell lines to identify multiple opportunities for drug repurposing: Confirmatory screen for control Hh wild type fibroblast cells (AID 1347121); note: nearly all actives have a fitted effect of over 70% in size
Conditions: viability qHTS; series mostly up to 45.9 µM
Text: Drug repurposing or repositioning has been offered as a strategy for drug development in oncology programs. This approach has special potential for childhood cancers and other rare or orphan diseases, where the expected return on new drug development has been a disincentive to pharmaceuticals.
In this project we exploit the poly-pharmacology of drugs to discover new indications via phenotypic screening of a panel of 19 well-characterized cell lines derived from solid tumors seen in children and adolescents. The goal is to identify approved drugs with previously unrecognized anticancer properties that has the potential to reveal new mechanisms and biological processes involved in carcinogenesis or drug resistance. We employed a titration-based paradigm (quantitative high-throughput screening or qHTS), where all compounds were tested at multiple concentrations for their effect on cell viability. Concentration-response curves (CRCs) were derived directly from the primary screen, and both potency and efficacy values were used to identify compounds with robust bioactivity profiles. We screened the NIH Chemical Genomics Center (NCGC) Pharmaceutical Collection (NPC) and Mechanism Interrogation Plate (MIPE) small molecule collections of approved and investigational compounds against these cell lines; and measured metabolically active cells after 48 hours of compound treatment as a proxy for cell viability.
Assay Submitter: Nathalia J. Martinez, National Center for Advancing Translational Sciences, National Institutes of Health, Rockville, MD, USA; email: natalia.martinez@nih.gov
[1] Shen, M et al. Quantitative high-throughput phenotypic screening of pediatric cancer cell lines identifies multiple opportunities for drug repurposing. Oncotarget 2017 Dec 19;9(4):4758-4772. PMID 29435139.
The cells were obtained from University of North Carolina (UNC), Pediatric Preclinical Testing Program (PPT), and Coriell Institute (CI).
qHTS cell viability assay:
Cells were assayed in growth media at a density of 500-1,000 cells/well. Five microliters of cells were dispensed into 1,536-well, white, solid-bottom, TC-treated plates (Greiner Bio One) using a multidrop dispenser and incubated at 37 degrees C, 5% CO2, under a humidified atmosphere for 5 hours. Twenty-three nanoliters of compounds and controls (neutral control DMSO or positive control bortezomib at final concentration of 2.3 µM) were subsequently transferred by Kalypsys pintool. For primary screens, the MIPE collection was tested at 11-point dilutions (final concentrations range from 0.78 nM to 46 µM) and the NPC collection at 8-point dilutions (final concentrations range from 0.59 nM to 46 µM). Compounds tested in follow-up screens were assayed at 11-point dilutions. Cells were incubated for 48 hours, followed by addition of 3 µL of CellTiter-Glo (Promega). After a 15 min incubation at room temperature, samples were analyzed for luminescence intensity using a ViewLux High-throughput CCD imager equipped with clear filters.
Potency is the fitted concentration of half-maximal effect.

Row | Compound | Potency
1 | ClC1=C(Cl)C2(Cl)C(CBr)CC1(Cl)C2(Cl)Cl (stereo not drawn) | inactive
2 | CC1Sc2c(C(=O)O)c(=O)c3cc(F)c(N4CCNCC4)cc3n21 (stereo not drawn) | inactive
3 | COC(=O)C1=CCCN(C)C1 | inactive
4 | C[C@@H]1C[C@@H]([C@H](O)CC2CC(=O)NC(=O)C2)C(=O)[C@@H](C)C1 | inactive
5 | O=C(O)Cc1ccccc1 | inactive
6 | CN1[C@@H]2CC[C@H]1CC(OC(=O)c1cc(Cl)cc(Cl)c1)C2 (stereo partly drawn) | inactive
7 | COc1ccc2c(C(=O)c3ccc(Cl)cc3)c(C)n(CC(=O)O)c2c1 | inactive
8 | CC[n+]1c(-c2ccccc2)c2cc(N)ccc2c2ccc(N)cc21 | 9.27 µM (active)
9 | CCc1ccc(C2CCNCC2)cc1 | inactive
10 | Cc1ccc([N+](=O)[O-])[c]2c1[O][Hg]2 | 16.5 µM (active)
11 | CCCCCCCCC(=O)NCc1ccc(O)c(OC)c1 | inactive
12 | CN(C)C(=S)SSC(=S)N(C)C | inactive
13 | COc1ccc(C(=O)N2CCCC2=O)cc1 | inactive
